# ALDH1A1 block – ALDH1A1 (human) enzyme inhibition. Potency, µM (highest dose often 75.3 µM), usual class: inhibitors. hit rate 7.3% among 220,000. AID 1030. Purified ALDH1A1, NADH fluorescence, propionaldehyde substrate. P00352; active = well fitted inhibition curve with a large enough effect, not every such curve was filed as active; inconclusive = small, poorly fitted or top-dose-only effect, or another doubt; inactive = no such curve, though single readings can be large or run the other way
# Gal4-VP16 FLuc – counter-screen for ROR gamma inhibitors: Gal4-VP16 reporter | Drosophila S2 Gal4-VP16 UAS-luciferase, luminescence, 20 h | Potency, µM (titrated, usually from 53.6 µM), usual class: inhibitors | hit rate 3.5% among 310,000 | AID 2546;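 note: Gal4-VP16 expression switched on by copper sulfate through the metallothionein promoter; nearly all actives have a fitted effect of over 50% in size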
# Sfp PPTase inh – inhibitors of Bacillus subtilis Sfp phosphopantetheinyl transferase; hit rate 3.5% among 310,000; Potency, µM, hits mostly inhibitors; Biochemical Sfp PPTase activity, qHTS; AID 1490;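 note: the enzyme is Sfp with the accession as filed and its product quenches rhodamine fluorescence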
#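 After 15 min at room temperature with compound, 15 nM Sfp received 5 uM rhodamine-CoA plus 12.5 uM BHQ-2-ybbR (50 mM Hepes pH 7.6, 10 mM MgCl2). Rate came from the fluorescence difference over 30 min, ex 525/em 598 nm.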
# PLK1 PBD block – PLK1 (human) polo-box domain binding inhibition. P53350. Plk1 PBD binding of FITC phosphopeptide, fluorescence polarization. Potency, µM, actives largely listed as inhibitors. hit rate 2.8% among 360,000. AID 720504; note: series mostly up to about 57 µM; nearly all actives have a fitted effect of over 65% in size
# Target sequence (P53350 whole entry, looked up, the tested form may be a part): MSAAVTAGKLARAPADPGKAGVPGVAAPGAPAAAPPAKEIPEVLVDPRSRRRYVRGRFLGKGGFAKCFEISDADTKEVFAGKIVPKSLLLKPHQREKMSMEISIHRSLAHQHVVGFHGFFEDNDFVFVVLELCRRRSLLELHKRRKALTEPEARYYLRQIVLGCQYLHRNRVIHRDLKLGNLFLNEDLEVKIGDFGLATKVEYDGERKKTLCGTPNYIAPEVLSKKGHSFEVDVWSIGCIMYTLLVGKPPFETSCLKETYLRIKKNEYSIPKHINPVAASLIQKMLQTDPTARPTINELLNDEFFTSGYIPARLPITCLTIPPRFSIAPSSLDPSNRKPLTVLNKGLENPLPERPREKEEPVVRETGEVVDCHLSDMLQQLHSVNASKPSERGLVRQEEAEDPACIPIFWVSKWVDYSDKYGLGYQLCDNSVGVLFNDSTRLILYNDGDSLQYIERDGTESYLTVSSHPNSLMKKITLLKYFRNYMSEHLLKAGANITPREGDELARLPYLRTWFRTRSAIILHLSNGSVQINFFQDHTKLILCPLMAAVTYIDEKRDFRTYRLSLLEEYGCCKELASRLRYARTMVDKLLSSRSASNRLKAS
# RORg inh – ROR gamma (mouse) transcription inhibition. AID 2551. Potency, µM (titrated, usually from 53.6 µM), hits mostly inhibitors. P51450. hit rate 5.4% among 310,000. Drosophila S2 Gal4-RORgamma UAS-luciferase reporter, 20 h; note: nearly all actives have a fitted effect of over 60% in size
#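 Stable Schneider cell line, Gal4 DNA-binding domain fused to ROR gamma, UAS-luciferase. Cmpd 1 hr RT → CuSO4 700 uM final → 20 hr RT → luciferase reagent 10 min → luminescence.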
# Numbers stand for hits; i = inactive; ? = inconclusive; nt = no result shown; [ ] = remark or other dose. Most compounds without a hit are left out; they make up all but 12% or so of the library. Unless noted, calls come from the whole dose curve; as a rule, active = well fitted curve in the direction sought with a large enough effect; inconclusive = small, poorly fitted or top-dose-only effect, or another doubt; inactive = no such curve, though single readings can be large; an effect the other way counts as inactive or inconclusive.
SMILES,ALDH1A1 block,Gal4-VP16 FLuc,Sfp PPTase inh,PLK1 PBD block,RORg inh
COc1ccc(C(=O)NC(=S)Nc2ccc(Cc3ccncc3)cc2)cc1,14µM,?,i,?,?
COc1ccccc1/C=N/Nc1nncc2ccccc12,i,4µM,?,i,2µM
CCC(C)(C)NC(=O)COc1ccc(C(=O)c2ccccc2)cc1,i,13µM,i,i,i
CC(Oc1ccccc1)c1ccnc2nc(/N=C/N(C)C)nn12 (stereo not drawn),?,i,i,i,i
CCN(CC(=O)Nc1ccc(NC(C)=O)cc1)CC(=O)Nc1cccc(Cl)c1,nt,i,i,i,i
COc1ccc(NS(=O)(=O)c2ccc(N3CCOCC3)c(NC(=O)c3ccccc3Cl)c2)cc1,i,i,i,i,i
CCc1noc(C)c1C(=O)Nc1nc(-c2ccc(Cl)cc2Cl)cs1,i,?,i,i,?
CC(C)n1[nH]c2ccccc2c1=O,nt,nt,nt,i,nt
CNC(=O)COc1coc(CN2CCN(c3cccc(Cl)c3)CC2)cc1=O,nt,i,i,i,i
Cc1ccc(-c2nc(NCc3ccco3)c3ccccc3n2)cc1,i,?,i,i,?
C=CCNc1nc2cc(-c3ccc(C(=O)N4CCOCC4)cc3)sc2c(=O)n1C,nt,nt,nt,i,nt
O=[N+]([O-])c1cc(O)c2ncccc2c1,i,i,i,i,0.89µM
c1ccc(-c2csc(N3CCSCC3)n2)cc1,i,i,i,i,i
COc1ccc(C2=Nc3ccccc3N(C(=O)c3ccc4ncccc4c3)C2C(=O)NC(C)(C)C)cc1 (stereo not drawn),nt,nt,nt,i,nt
Cc1c(O)cc2n(c1=O)-c1ccccc1C2(C)C,i,i,i,i,i
COC(=O)c1ccc(C(=O)N2CCCC(C)(C(=O)NS(=O)(=O)C3CC3)C2)cc1 (stereo not drawn),nt,nt,nt,i,nt
C/C=C\C=C/C(=O)Nc1cccc(C2=NOC3(C2)C[C@@H](C(N)=O)N(C(=O)[C@H]2CCC(=O)N2)C3)c1 (stereo partly drawn),nt,i,35µM,i,i
COC1OC(CO)C(OC2OC(C(=O)O)C(OC3OC(COS(=O)(=O)O)C(OC4OC(C(=O)O)C(OC5OC(CO)C(OC6OC(C(=O)O)C(OC7OC(COS(=O)(=O)O)C(OC8OC(C(=O)O)=C[C@H](O)C8OS(=O)(=O)O)C(O)C7NC(C)=O)[C@@H](O)C6O)C(O)C5NC(C)=O)[C@@H](O)C4O)C(O)C3NC(C)=O)[C@@H](O)C2O)C(O)C1NC(C)=O (stereo partly drawn),i,i,i,nt,i
COc1ccc(NC(=O)c2cc(S(=O)(=O)Nc3ccc(OC)cc3)cs2)cc1,nt,11.2µM,i,i,i
CCNC(=O)C1(C)CCN(C(=O)c2ccc3c(c2)OCO3)C1 (stereo not drawn),nt,nt,nt,i,nt
CC(=O)CC1c2ccccc2C=C(c2ccsc2)N1c1ccc(-c2cccs2)cc1 (stereo not drawn),nt,nt,nt,i,nt
CCCCOc1ccc(CN2CCC(O)CC2)cc1,31.6µM,i,79.4µM,i,i
N#Cc1c(NC(=O)c2ccc(Cn3cc(Br)cn3)o2)sc2c1CCCCCC2,?,i[0.365 µM],?,?,5.6µM
C=C1CC2COC(=O)C2(Cc2ccc3ccccc3c2)C1 (stereo not drawn),nt,i,i,nt,i
COc1ccc(NS(=O)(=O)c2ccc(NC(=O)c3ccc(CN4CCOCC4)cc3)cc2)cc1,i,i,i,i,14µM
SMILES,ALDH1A1 block,Gal4-VP16 FLuc,Sfp PPTase inh,PLK1 PBD block,RORg inh
CCCOc1ccc(CN(CCC#N)C(=S)NC(=O)c2ccccc2)cc1,i,0.562µM,i,i,0.316µM
Cc1ccc2nc(-c3ccc4c(c3)NC(=O)CO4)cn2c1,nt,?,i,i,?
COc1ccc(/C=N/n2c(-c3ccc(C)cc3)n[nH]c2=S)cc1OC,nt,i,i,i,3.16µM
C#C[C@]1(O)CC[C@@H]2[C@H]3CCc4cc(OC)ccc4[C@@H]3CC[C@@]21C,i,i,i,nt,i
Cc1ccc(C(=O)C(C(=O)/C=C/c2ccccc2)=C2SCCCS2)cc1,?,14.1µM,i,3.36µM,3.55µM
O=C(c1ccc(Cl)cc1)N1CCC(O)(CSc2ccc(Cl)cc2)CC1,15.8µM,i,i,i,?
COCCNc1ncnc2c1ncn2[C@H]1CN(Cc2ccccc2)C[C@@H](CO)O1,nt,nt,nt,i,nt
COc1ccc(C(=O)NC(=S)N2CCOCC2)cc1Br,nt,1.1µM,i,i,1.3µM
O=C(/C=C/c1ccccc1)Nc1ccc(C(=O)N2CCCCC2)cc1,?,i,i,i,i
Cc1ccccc1-c1nc(N2CCOCC2)c2ccccc2n1,?,i,i,nt,i
CO[Si](CCCNCCC[Si](OC)(OC)OC)(OC)OC,i,i,nt,nt,i
C=CCOC(=O)C1=C(C)NC(SCC(=O)Nc2nccs2)=C(C#N)C1c1ccc(Cl)cc1 (stereo not drawn),?,?,i,i,11.2µM
O=C(Nc1cc(S(=O)(=O)N2CCOCC2)ccc1N1CCCC1)c1ccc2c(c1)S(=O)(=O)c1ccccc1C2=O,2.2µM,i,10µM,4.7µM,i
COc1ccc(/C(O)=C2/C(=O)C(=O)N(CCN3CCOCC3)C2c2cccnc2)cc1OC (stereo not drawn),25µM,i,i,i,i
Cc1ccc(S(=O)(=O)NCC2CCC(C(=O)N3CCN(C)CC3)CC2)cc1 (stereo not drawn),nt,i,i,i,i
COc1ccc(Nc2nc(-c3cc4cccc(OC)c4oc3=O)cs2)cc1,22µM,i,?,i,i
CC(=O)Nc1cc(-c2ccccc2CN(C)C)cn2c(-c3ccc(F)c(Cl)c3)cnc12,nt,nt,nt,i,nt
OC(c1ccc(F)c(F)c1)c1nc(-c2ccc3ccccc3c2)cs1 (stereo not drawn),nt,nt,nt,i,nt
O=C(CCc1ccccc1)c1nnc(-c2ccccc2)o1,i,i,i,i,i
